Screens (PubChem BioAssay)
Shown are actives, neighbours in structure and some others; about 3.7% of the full set was active somewhere.
Anthrax LF prot – Bacillus anthracis LF protease inhibitors, primary screen, biochemical, multiplex microsphere, MLPCN library. Lethal factor (Bacillus anthracis), P15917. multiplex microsphere protease cleavage assay. inhibition, % at 10 µM. 360,000 compounds, 0.12% hits. AID 588501, 2011
Bead autofluor – counter-screen for toxin protease inhibitors: compound fluorescence; compound autofluorescence counterscreen, microsphere flow cytometry; stronger effect = higher value; fluorescence intensity (concentration not given with the values); 360,000 compounds, 3.1% hits; AID 624483; in the data active means fluorescence intensity above about 16000; inconclusive means no clear call, values can overlap the other calls
BoNT A protease – BoNT/A light chain protease inhibitors, primary screen, biochemical, flow cytometry, MLPCN library. Botulinum neurotoxin type A light chain protease (Clostridium botulinum A str. ATCC 3502). multiplex microsphere protease substrate cleavage. inhibition, % at 10 µM. 360,000 compounds, 0.17% hits
BoNT F protease – BoNT/F light chain protease inhibitors, primary screen, biochemical, flow cytometry, MLPCN library. Botulinum neurotoxin type F light chain protease (Clostridium botulinum). Multiplex microsphere protease cleavage assay. inhibition, % at 10 µM. 360,000 compounds, 0.22% hits. AID 588497, 2011; in the data active means inhibition above about 35%, passing the limit was not always enough; inconclusive means no clear call, values can overlap the other calls
MazF activator – activators of E. coli MazEF toxin-antitoxin RNase, primary screen, biochemical, fluorescence, uHTS | Endoribonuclease toxin MazF (Escherichia coli (strain K12)), P0AE70 | FAM/BHQ RNA-DNA oligo cleavage fluorescence, 5 h | activation, % at 20 µM | 350,000 compounds, 0.32% hits | AID 504720, 2011; in the data active means activation above about 50%
Target sequence (P0AE70 whole entry, looked up): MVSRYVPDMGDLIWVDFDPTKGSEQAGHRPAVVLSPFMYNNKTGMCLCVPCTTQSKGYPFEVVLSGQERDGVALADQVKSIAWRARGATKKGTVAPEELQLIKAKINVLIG
Hits are given with their value; 0 = inactive; ? = inconclusive; - = no result given. Unless noted, no stated cut-off is given here; in the data, active means inhibition above about 30%; inconclusive means no clear call, values can overlap the other calls; inactive means below that.

SMILES | Anthrax LF prot | Bead autofluor | BoNT A protease | BoNT F protease | MazF activator
O=S1(=O)NC(=NCc2ccccc2)c2ccccc21 | 0 | 19517 | ? | 0 | 0
CC(C)C(c1nnnn1C1CCCC1)N1CCc2ccccc21 (centres undefined) | 0 | 17487 | 0 | 0 | 0
COc1ccccc1-n1cc([C@@H]2C[C@H]3CN(c4ccccc4)C(=O)[C@]34CCCN24)cn1 | ? | 28945 | ? | ? | 0
COc1ccc(-c2noc(CSc3nc4ccccc4c(=O)n3-c3ccccc3)n2)cc1 | 0 | 21618 | 0 | 0 | 0
CC1(C)NC(=O)N(CCCOc2ccccc2Br)C1=O | 0 | 16174 | 0 | 0 | 0
Cc1ccc(-c2csc3ncnc(SCC(=O)Nc4nnc(C)s4)c23)cc1 | 0 | 21425 | ? | 0 | 0
O=c1c2ccccc2ncn1CCCOc1ccccc1[N+](=O)[O-] | 0 | 20774 | 0 | 0 | 0
Cc1ccc(C2CC2c2n[nH]c(=S)n2-c2ccc(C)cc2)cc1 (centres undefined) | 0 | 24709 | ? | 0 | 0
CC(C)Oc1ccc(CSc2nnc3n(C)c(=O)c4c5c(sc4n23)CCCC5)cc1 | 0 | 24669 | ? | 0 | 0
CC1(C)CC(=O)C=C(NCc2ccc(C(=O)O)cc2)C1 | 0 | ? | 0 | 0 | 0
CC(C)(C)C1CCC(=NNc2ncc(C(F)(F)F)cc2Cl)CC1 (centres undefined) | 0 | 22794 | ? | 0 | 0
COc1ccc(CC(=O)NNC(=O)c2ccc(SCc3cc(F)ccc3F)c([N+](=O)[O-])c2)cc1 | 0 | 22474 | 0 | 0 | 0
Cc1ccc(SCC(=O)Nc2cc(C)on2)cc1 | 0 | 0 | 0 | 0 | 0
O=C(c1sc2ccccc2c1Cl)N(Cc1ccco1)C1CCS(=O)(=O)C1 (centres undefined) | 0 | 23946 | ? | 0 | 0
O=S(CC(O)COCc1ccc(Cl)cc1)c1ccccn1 (centres undefined) | 0 | 21318 | 0 | 0 | 0
CCCCNC(=O)c1c(N)n(CCCOC)c2nc3ccccc3nc12 | 0 | 21009 | 0 | 0 | 0
CC(=O)c1cc2c(ccc3ccccc32)oc1=O | 0 | 0 | 0 | 0 | 0
NC(=O)c1ncn([C@@H]2O[C@H](CNCc3cccc(OC4CCCC4)c3)[C@@H](O)[C@H]2O)n1 | 0 | 0 | 0 | 0 | 0
COc1ccc(/C=C2\CCOC2=O)cc1 | 0 | 0 | 0 | 0 | 0
Cc1ccc(N(CC(O)CN2C(=O)NC(C)(C)C2=O)S(=O)(=O)c2ccc(C)cc2)cc1 (centres undefined) | 0 | 0 | 0 | 0 | 0
O=C(NCc1ccccn1)Nc1cccc(NC(=O)NCc2ccccn2)c1 | 0 | 22604 | 0 | 0 | 0
CN1C=CC=C/C1=C1/N=C(c2ccccc2)OC1=O | 0 | 0 | 0 | 0 | 0
COc1ccc(S(=O)(=O)NCc2ccccc2)cc1 | 0 | 21265 | 0 | 0 | 0
CCCCn1c(N)c(N(CCC(C)C)C(=O)COC(=O)Cc2ccc(Cl)cc2)c(=O)[nH]c1=O | 0 | 0 | 0 | 0 | 0
Cc1nn2c(N)c(-c3ccccc3)cnc2c1-c1ccccc1 | 0 | 0 | 0 | 0 | 0
SMILES | Anthrax LF prot | Bead autofluor | BoNT A protease | BoNT F protease | MazF activator
O=C(O)c1ccc(NC(=S)NC(NC(=O)c2ccco2)C(Cl)(Cl)Cl)cc1 (centres undefined) | 0 | 25206 | 0 | 0 | 0
COc1ccc(N2C(=O)c3ccccc3NC23C(=O)N(C)c2ccccc23)cc1 (centres undefined) | 0 | 17048 | 0 | 0 | 0
CCOC(=O)C1=C(c2ccccc2)N=c2s/c(=C\c3cc(OC)c(OC)c(OC)c3)c(=O)n2C1c1cccs1 (centres undefined) | 34 | 0 | 41 | 0 | 0
COc1ccc(OC)c(N=c2oc3c(OC)cccc3cc2C(=O)NCc2ccco2)c1 | 0 | 16799 | 0 | 0 | 75.5
COC(=O)c1cccc(CN2C(=O)C(C)Sc3cc(Cl)ccc32)c1 (centres undefined) | 0 | 0 | 0 | 0 | -
Cc1ccc(NC(=O)c2ccccn2)c(Br)c1 | 0 | 0 | 0 | 0 | 0
COc1cc(NC(C)C(=O)N2CC(C)OC(C)C2)cc(OC)c1 (centres undefined) | 0 | 0 | 0 | ? | 0
COC(=O)c1sc2ncccc2c1OCc1c(Cl)cccc1Cl | 0 | 19174 | 0 | 0 | 0
CCOC(=O)c1cnn(-c2cc(C)nc3c(-c4ccccc4)cnn23)c1N | 0 | 0 | 0 | 0 | 0
COC(=O)CNC(=O)CNC(=O)Nc1ccccc1 | 0 | 19345 | ? | 0 | 0
O=C(CN1CCCCC1)N1CCCc2ccccc21 | 0 | 0 | 0 | 0 | 0
COc1ccccc1C(=O)NC(CCSC)C(=O)NNC(=O)C(C)Oc1ccccc1F (centres undefined) | - | - | - | - | 0
c1ccc(-c2cnc(-c3ccccc3)nc2)cc1 | 0 | 0 | ? | 0 | 0
CN1C(=O)CC(N2CCN(C(=O)CN3CCCC3)CC2)C1=O (centres undefined) | 0 | 24470 | 0 | 0 | 0
Cc1ccc(-c2noc(CN(C(=O)C(c3ccccc3)c3ccccc3)C(C)C)n2)cc1 | 0 | 23813 | 0 | 0 | 0
COc1cc(-c2cnc3c(NC=O)cc(-c4ccsc4)cn23)cc(OC)c1OC | 0 | 0 | 0 | 0 | -
Cc1ccccc1OCCCN1CCCC1 | 0 | 17560 | ? | 0 | 0
COC(=O)c1ccc(C(=O)OC)c(NC(=O)c2cnc3n(c2=O)CCS3)c1 | 0 | 16274 | ? | 0 | 0
Cc1cc(NC(=O)c2cc(-c3cccc(Cl)c3)on2)no1 | 0 | 0 | 0 | 0 | 0
O=C(C1CCN(S(=O)(=O)c2ccccc2)CC1)N1CCOCC1 | 0 | 16459 | ? | 0 | 0
O=C(Cn1c(CC(=O)N2CCCC2)nc2ccccc21)NCc1ccccc1 | 0 | 24078 | 0 | 0 | 0
COc1ccc(/C=C(\C#N)C(=O)NCC2CCCO2)cc1OC (centres undefined) | 0 | 0 | 0 | 0 | 0
CC(=O)Nc1ccc(OC(=O)Cc2ccc(Cl)cc2)cc1 | 0 | 0 | 0 | 0 | 0
Nn1c(SCC(=O)N2CCOCC2)nnc1-c1ccc(Cl)cc1Cl | 0 | 0 | 0 | 0 | 0
O=C(Nc1ccc(N2CCN(C(=O)c3ccccc3)CC2)cc1)c1ccc(Br)o1 | 0 | 0 | 0 | 0 | 0
SMILES | Anthrax LF prot | Bead autofluor | BoNT A protease | BoNT F protease | MazF activator
O=C1C(Cc2ccc(F)cc2)SC(=Nc2ccccc2)N1c1ccccc1 (centres undefined) | 0 | 0 | 0 | 0 | 0
COc1ccc(OC)c(/C=N/NC(=O)CCc2c(C)n[nH]c2C)c1 | 0 | 0 | 0 | 40.5 | 0
O=C(COc1ccc(Br)cc1Cl)NC1CCN(Cc2ccccc2)CC1 | 0 | 0 | 0 | 0 | 0
Cc1cn([C@H]2C[C@H](O)[C@@H](CCC(=O)NCc3ccccc3)O2)c(=O)[nH]c1=O | 0 | 0 | 0 | 0 | 0
Cc1cccc(NS(=O)(=O)c2ccc(C)c(C(=O)NC3CCN(Cc4ccccc4)CC3)c2)c1 | 0 | 30942 | 0 | 0 | 0
O=C(OCc1c(Cl)cccc1Cl)c1cccnc1Cl | 0 | 24071 | ? | 0 | 0
NS(=O)(=O)c1ccc(NC(=O)c2ccc3c(c2)OCO3)cc1 | 0 | 0 | 0 | 0 | 0
CC(N=Cc1cc([N+](=O)[O-])ccc1O)c1ccccc1 (centres undefined) | 0 | 0 | 0 | 0 | 0
